Source: the supplement of paper PMC9446081
± gives the standard deviation of the averaged measurements.

Columns and labels:
Assay in all cases: relative enzymatic activity vs untreated control (fraction); higher = less inhibition
Settings in all cases: 100 µM; incubation time: 2 h at 37 C
[1] = tested on: DNA gyrase
Description: (§1)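 In vitro enzymatic inhibition assays (ProFoldin kits) for 12 purified essential E. coli enzymes or complexes, each treated with 218 active antibacterial compounds at 100 µM for 2 h at 37°C. Read-outs were fluorescence or absorbance (phosphate detection, dye binding), converted to activity via standard curves and expressed relative to untreated DMSO controls.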

[2] = target: DNA helicase (UniProt P0ACB1)
Sequence of DNA helicase (P0ACB1 whole entry): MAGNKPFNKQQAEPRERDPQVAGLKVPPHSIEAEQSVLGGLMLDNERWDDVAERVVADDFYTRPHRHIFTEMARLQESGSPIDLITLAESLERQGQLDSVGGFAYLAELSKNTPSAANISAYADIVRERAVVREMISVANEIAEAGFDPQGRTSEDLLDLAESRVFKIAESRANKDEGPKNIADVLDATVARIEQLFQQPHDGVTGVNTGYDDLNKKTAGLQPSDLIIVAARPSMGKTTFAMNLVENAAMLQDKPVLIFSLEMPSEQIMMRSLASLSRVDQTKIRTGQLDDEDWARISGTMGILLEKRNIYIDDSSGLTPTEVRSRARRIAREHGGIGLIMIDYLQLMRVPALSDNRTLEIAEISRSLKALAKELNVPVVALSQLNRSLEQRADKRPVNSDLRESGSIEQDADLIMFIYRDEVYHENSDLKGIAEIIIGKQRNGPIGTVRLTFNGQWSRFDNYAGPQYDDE
Description: as §1

[3] = target: DNA ligase (UniProt B1XA82)
Sequence of DNA ligase (B1XA82 whole entry): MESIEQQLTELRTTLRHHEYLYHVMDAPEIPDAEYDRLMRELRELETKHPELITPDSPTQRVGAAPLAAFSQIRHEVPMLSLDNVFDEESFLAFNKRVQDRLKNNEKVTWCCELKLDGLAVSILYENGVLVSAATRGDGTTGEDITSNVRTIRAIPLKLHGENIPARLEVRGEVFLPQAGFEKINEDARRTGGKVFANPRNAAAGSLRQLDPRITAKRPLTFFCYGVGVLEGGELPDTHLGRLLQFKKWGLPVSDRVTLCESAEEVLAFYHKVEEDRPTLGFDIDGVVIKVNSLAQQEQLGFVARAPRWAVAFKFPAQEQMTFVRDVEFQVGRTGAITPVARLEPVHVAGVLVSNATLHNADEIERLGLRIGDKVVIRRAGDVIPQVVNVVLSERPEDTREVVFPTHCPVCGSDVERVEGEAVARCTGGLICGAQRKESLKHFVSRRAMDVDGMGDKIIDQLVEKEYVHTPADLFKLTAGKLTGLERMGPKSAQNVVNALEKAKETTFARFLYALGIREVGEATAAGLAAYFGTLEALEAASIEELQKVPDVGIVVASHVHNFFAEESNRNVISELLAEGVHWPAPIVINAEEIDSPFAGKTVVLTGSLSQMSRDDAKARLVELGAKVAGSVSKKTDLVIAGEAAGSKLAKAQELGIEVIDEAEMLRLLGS
Description: as §1

[4] = target: DNA polymerase (UniProt P10443)
Sequence of DNA polymerase (P10443 whole entry): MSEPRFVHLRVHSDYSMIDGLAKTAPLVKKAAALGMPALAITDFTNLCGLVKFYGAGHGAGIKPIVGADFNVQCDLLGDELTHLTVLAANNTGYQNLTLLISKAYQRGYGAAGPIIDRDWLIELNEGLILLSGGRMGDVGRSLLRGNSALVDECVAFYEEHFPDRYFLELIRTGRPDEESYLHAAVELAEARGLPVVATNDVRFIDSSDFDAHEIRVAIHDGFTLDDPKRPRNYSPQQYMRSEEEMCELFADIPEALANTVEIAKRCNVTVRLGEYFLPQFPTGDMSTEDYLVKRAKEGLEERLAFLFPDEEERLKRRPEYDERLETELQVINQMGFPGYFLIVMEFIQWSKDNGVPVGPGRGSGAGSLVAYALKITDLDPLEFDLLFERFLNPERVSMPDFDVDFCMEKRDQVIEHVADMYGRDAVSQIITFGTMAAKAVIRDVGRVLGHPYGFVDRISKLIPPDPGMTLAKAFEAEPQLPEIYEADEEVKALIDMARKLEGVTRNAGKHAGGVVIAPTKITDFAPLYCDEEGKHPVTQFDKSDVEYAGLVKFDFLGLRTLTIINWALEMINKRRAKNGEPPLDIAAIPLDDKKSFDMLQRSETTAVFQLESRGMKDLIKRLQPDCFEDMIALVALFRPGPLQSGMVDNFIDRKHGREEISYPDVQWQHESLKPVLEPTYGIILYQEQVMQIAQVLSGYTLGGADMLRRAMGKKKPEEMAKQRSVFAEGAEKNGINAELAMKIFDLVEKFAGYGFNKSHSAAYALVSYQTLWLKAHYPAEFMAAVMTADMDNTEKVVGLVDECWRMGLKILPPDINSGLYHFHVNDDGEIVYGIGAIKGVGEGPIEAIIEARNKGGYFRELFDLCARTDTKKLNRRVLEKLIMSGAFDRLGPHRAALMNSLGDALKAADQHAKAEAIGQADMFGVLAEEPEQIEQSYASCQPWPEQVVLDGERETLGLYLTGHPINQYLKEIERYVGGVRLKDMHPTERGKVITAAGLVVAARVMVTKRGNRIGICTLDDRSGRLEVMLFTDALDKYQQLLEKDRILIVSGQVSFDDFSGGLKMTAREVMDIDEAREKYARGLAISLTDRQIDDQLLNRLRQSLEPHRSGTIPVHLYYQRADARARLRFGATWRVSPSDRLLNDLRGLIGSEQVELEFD
Description: as §1

[5] = target: DNA primase (UniProt P0ABS7)
Sequence of DNA primase (P0ABS7 whole entry): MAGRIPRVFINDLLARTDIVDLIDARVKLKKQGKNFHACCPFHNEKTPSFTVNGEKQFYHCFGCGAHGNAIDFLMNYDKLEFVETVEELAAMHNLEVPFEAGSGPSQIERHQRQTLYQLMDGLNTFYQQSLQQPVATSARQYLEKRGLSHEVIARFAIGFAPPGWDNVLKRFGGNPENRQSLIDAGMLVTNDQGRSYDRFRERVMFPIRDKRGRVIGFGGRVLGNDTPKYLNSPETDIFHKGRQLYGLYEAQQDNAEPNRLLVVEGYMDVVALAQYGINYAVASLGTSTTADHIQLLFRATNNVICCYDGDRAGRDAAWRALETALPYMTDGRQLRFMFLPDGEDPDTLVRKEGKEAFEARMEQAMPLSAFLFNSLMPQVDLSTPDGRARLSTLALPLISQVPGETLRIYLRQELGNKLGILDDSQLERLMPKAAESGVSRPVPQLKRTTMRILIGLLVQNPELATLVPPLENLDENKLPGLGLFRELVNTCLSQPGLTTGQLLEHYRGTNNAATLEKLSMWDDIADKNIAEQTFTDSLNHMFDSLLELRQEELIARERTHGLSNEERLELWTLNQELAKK
Description: as §1

[6] = target: GlmU (UniProt A7ZTU1)
Sequence of GlmU (A7ZTU1 whole entry, looked up): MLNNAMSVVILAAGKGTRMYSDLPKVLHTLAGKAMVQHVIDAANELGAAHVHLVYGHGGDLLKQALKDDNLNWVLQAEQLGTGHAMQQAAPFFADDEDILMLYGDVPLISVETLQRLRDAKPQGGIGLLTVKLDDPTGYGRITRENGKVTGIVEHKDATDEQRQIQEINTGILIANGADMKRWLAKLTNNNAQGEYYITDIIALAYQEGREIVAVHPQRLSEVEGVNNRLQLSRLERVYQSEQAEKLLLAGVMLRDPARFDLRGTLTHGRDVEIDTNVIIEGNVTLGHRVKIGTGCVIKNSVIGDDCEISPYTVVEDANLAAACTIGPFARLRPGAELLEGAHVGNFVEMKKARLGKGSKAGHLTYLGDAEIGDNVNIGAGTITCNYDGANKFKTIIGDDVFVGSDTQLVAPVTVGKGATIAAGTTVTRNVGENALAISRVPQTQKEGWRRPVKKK
Description: as §1

[7] = target: Guanlyate kinase (UniProt Q0TBG1)
Sequence of Guanlyate kinase (Q0TBG1 whole entry): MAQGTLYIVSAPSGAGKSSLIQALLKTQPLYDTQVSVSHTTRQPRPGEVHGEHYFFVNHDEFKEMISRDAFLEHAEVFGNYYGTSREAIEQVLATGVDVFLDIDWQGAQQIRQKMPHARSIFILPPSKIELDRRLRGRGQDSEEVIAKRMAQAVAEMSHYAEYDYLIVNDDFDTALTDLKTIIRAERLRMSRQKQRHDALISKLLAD
Description: as §1

[8] = target: MurA (UniProt Q3YX52)
Sequence of MurA (Q3YX52 whole entry): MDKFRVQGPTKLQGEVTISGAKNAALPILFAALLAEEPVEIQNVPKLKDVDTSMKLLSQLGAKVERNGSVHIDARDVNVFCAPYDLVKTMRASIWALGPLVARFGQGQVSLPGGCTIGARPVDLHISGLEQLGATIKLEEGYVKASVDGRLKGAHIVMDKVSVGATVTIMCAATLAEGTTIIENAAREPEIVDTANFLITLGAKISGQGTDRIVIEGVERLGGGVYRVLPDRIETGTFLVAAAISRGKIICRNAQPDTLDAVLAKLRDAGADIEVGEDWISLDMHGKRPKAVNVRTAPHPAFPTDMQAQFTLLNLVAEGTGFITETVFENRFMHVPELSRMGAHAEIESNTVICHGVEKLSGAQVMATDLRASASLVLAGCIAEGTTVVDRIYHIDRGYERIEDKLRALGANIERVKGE
Description: as §1

[9] = target: T1, MurD (UniProt P14900)
T1 sequence (whole entry): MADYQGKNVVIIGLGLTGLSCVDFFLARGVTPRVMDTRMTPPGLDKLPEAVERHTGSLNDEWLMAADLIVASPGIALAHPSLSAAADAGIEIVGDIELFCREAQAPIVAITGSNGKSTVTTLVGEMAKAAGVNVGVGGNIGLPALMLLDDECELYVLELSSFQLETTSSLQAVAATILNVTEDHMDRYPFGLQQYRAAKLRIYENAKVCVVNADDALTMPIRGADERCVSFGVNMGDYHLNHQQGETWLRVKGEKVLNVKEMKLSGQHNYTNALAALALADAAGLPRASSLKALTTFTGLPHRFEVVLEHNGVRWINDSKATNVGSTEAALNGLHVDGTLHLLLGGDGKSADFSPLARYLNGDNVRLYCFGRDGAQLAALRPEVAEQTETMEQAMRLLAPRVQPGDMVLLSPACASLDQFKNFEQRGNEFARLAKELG
Description: as §1

[10] = target: T2, MurF (UniProt P11880)
T2 sequence (whole entry): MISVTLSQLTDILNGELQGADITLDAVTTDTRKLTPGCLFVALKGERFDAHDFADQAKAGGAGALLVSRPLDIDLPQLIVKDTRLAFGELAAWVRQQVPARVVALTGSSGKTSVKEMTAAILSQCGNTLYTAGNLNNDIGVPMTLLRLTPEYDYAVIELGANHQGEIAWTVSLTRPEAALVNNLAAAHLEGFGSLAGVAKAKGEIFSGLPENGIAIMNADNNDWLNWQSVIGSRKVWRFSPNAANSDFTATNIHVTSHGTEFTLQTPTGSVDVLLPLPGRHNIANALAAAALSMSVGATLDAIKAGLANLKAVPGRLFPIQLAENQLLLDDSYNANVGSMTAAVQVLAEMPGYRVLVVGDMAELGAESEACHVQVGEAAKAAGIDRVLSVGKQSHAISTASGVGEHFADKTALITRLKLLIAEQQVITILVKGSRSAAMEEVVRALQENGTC
Description: as §1

[11] = tested on: RNA polymerase
Description: as §1

| Compound | relative enzymatic activity [1] | relative enzymatic activity [2] | relative enzymatic activity [3] | relative enzymatic activity [4] | relative enzymatic activity [5] | relative enzymatic activity [6] | relative enzymatic activity [7] | relative enzymatic activity [8] | relative enzymatic activity [9] | relative enzymatic activity [10] | relative enzymatic activity [11] |
| --- | --- | --- | --- | --- | --- | --- | --- | --- | --- | --- | --- |
| Cc1c(N)nc([C@H](CC(N)=O)NC[C@H](N)C(N)=O)nc1C(=O)N[C@H](C(=O)N[C@H](C)[C@@H](O)[C@H](C)C(=O)N[C@H](C(=O)NCCc1nc(-c2nc(C(=O)NCCCNCCCCN)cs2)cs1)[C@@H](C)O)[C@@H](O[C@@H]1O[C@@H](CO)[C@@H](O)[C@H](O)[C@@H]1O[C@@H]1O[C@H](CO)[C@@H](O)[C@H](OC(N)=O)[C@@H]1O)c1c[nH]cn1 | 0.0474 ± 0.067 | 0.732 ± 0.39 | 0.811 ± 0.15 | 0.308 ± 0.022 | 0.762 ± 0.041 | 0.988 ± 0.023 | 0.871 ± 0.084 | 0.872 ± 0.13 | 0.622 ± 0.4 | 0.281 ± 0.39 | 0.75 ± 0.034 |
| O=C1CN(N=Cc2ccc([N+](=O)[O-])o2)C(=O)N1 | 1.07 ± 0.045 | 0.467 ± 0.062 | 1.42 ± 0.59 | 1.32 ± 0.47 | 0.655 ± 0.11 | 0.964 ± 0.044 | 0.855 ± 0.027 | 0.649 ± 0.061 | 0.593 ± 0.41 | 0.96 ± 0.23 | 0.815 ± 0.028 |
| N[C@H]1CCN(c2nc3c(cc2F)c(=O)c(C(=O)O)cn3-c2ccc(F)cc2F)C1 | 0.206 ± 0.29 | 0.461 ± 0.041 | 0.91 ± 0.23 | 1.17 ± 0.24 | 0.774 ± 0.035 | 0.955 ± 0.026 | 0.852 ± 0.12 | 0.521 ± 0.22 | 0.586 ± 0.39 | 0.924 ± 0.25 | 0.929 ± 0.12 |
| CON=C(C(=O)NC1C(=O)N2C(C(=O)[O-])=C(CSc3nc(=O)c([O-])nn3C)CSC12)c1csc(N)n1.O.O.O.[Na+].[Na+] (stereo not drawn) | 0.7 ± 0.45 | 0.48 ± 0.015 | 1.29 ± 0.4 | 1.13 ± 0.23 | 0.69 ± 0.18 | 0.996 ± 0.014 | 0.914 ± 0.065 | 0.124 ± 0.03 | 0.583 ± 0.4 | 0.955 ± 0.21 | 0.843 ± 0.073 |
| CCN1CCN(c2cc3c(cc2F)c(=O)c(C(=O)O)cn3C2CC2)CC1 | 0.0177 ± 0.025 | 0.462 ± 0.018 | 1.05 ± 0.34 | 1.15 ± 0.22 | 0.617 ± 0.12 | 1 ± 0.11 | 0.894 ± 0.05 | 0.659 ± 0.029 | 0.59 ± 0.4 | 0.88 ± 0.13 | 0.808 ± 0.02 |
| CC(C)[C@@H](CC[C@@H](C)[C@H]1CC[C@H]2[C@@H]3[C@H](O)C[C@H]4C[C@@H](NCCCNCCCCNCCCN)CC[C@]4(C)[C@H]3CC[C@]12C)OS(=O)(=O)O | 1.18 ± 0.2 | 0.0588 ± 0.066 | 0.674 ± 0.096 | 0.126 ± 0.02 | 0.419 ± 0.016 | 0.813 ± 0.091 | 0.334 ± 0.028 | 0.187 ± 0.029 | 0.59 ± 0.41 | 1.03 ± 0.027 | 0.146 ± 0.0049 |
| C=C1c2cccc(O)c2C(=O)[C@@H]2C(=O)[C@]3(O)C(=O)[C@@H](C(N)=O)C(=O)[C@@H](N(C)C)[C@@H]3[C@@H](O)[C@H]12 | 0.554 ± 0.29 | 0.33 ± 0.051 | 0.848 ± 0.095 | 1.04 ± 0.31 | 0.707 ± 0.056 | 1.03 ± 0.018 | 0.679 ± 0.018 | 0.0871 ± 0.016 | 0.638 ± 0.46 | 1.06 ± 0.24 | 0.619 ± 0.015 |
| NC[C@H]1O[C@H](O[C@H]2[C@H](O)[C@@H](O[C@H]3O[C@H](CO)[C@@H](O)[C@H](N)[C@H]3O)[C@H](N)C[C@@H]2N)[C@H](N)[C@@H](O)[C@@H]1O | 0.315 ± 0.23 | 0.151 ± 0.041 | 0.868 ± 0.093 | 0.916 ± 0.35 | 0.46 ± 0.095 | 0.992 ± 0.076 | 0.3862 ± 0.0032 | 0.686 ± 0.15 | 0.605 ± 0.41 | 0.975 ± 0.24 | 0.781 ± 0.22 |
| Cc1cn([C@H]2C[C@H](N=[N+]=[N-])[C@@H](CO)O2)c(=O)[nH]c1=O | 0.52 ± 0.49 | 0.626 ± 0.26 | 0.932 ± 0.15 | 1.04 ± 0.19 | 0.733 ± 0.041 | 0.944 ± 0.04 | 0.885 ± 0.024 | 0.712 ± 0.092 | 0.491 ± 0.63 | 0.944 ± 0.18 | 0.778 ± 0.13 |
| CC(N)O.Cc1cc(CC(C)CC(C)(C)C)n(O)c(=O)c1 (stereo not drawn) | 0.964 ± 0.11 | 0.621 ± 0.26 | 1.17 ± 0.13 | 1.16 ± 0.23 | 0.719 ± 0.22 | 1.095 ± 0.0024 | 0.963 ± 0.12 | 0.844 ± 0.05 | 0.636 ± 0.43 | 0.592 ± 0.82 | 0.884 ± 0.076 |
| CO/N=C(\C(=O)N[C@@H]1C(=O)N2C(C(=O)O)=C(C[N+]3(C)CCCC3)CS[C@H]12)c1csc(N)n1 | 0.284 ± 0.099 | 0.202 ± 0.28 | 1.11 ± 0.05 | 1.12 ± 0.18 | 0.722 ± 0.012 | 0.943 ± 0.023 | 1.06 ± 0.074 | 0.144 ± 0.026 | 0.591 ± 0.42 | 1.15 ± 0.066 | 0.575 ± 0.11 |
| Cc1cc(O)c(C(=O)NC(C(=O)NC2C(=O)N3C(C(=O)O)=C(CSc4nnnn4C)CSC23)c2ccc(O)cc2)cn1 (stereo not drawn) | 0.926 ± 0.39 | 0.805 ± 0.39 | 1.22 ± 0.41 | 1.34 ± 0.42 | 0.891 ± 0.028 | 0.962 ± 0.018 | 0.925 ± 0.044 | 0.346 ± 0.0056 | 0.601 ± 0.41 | 0.945 ± 0.24 | 0.862 ± 0.071 |
| CO/N=C(\C(=O)N[C@@H]1C(=O)N2C(C(=O)O)=C(C)CS[C@H]12)c1csc(N)n1 | 0.614 ± 0.47 | 0.628 ± 0.2 | 0.904 ± 0.086 | 0.906 ± 0.062 | 0.822 ± 0.035 | 1.018 ± 0.0077 | 0.836 ± 0.015 | 0.479 ± 0.18 | 0.613 ± 0.43 | 0.979 ± 0.21 | 0.826 ± 0.098 |
| NCCONC(=O)[C@@H]1CC[C@@H]2CN1C(=O)N2OS(=O)(=O)O | 0.796 ± 0.34 | 0.527 ± 0.074 | 1.08 ± 0.078 | 1.13 ± 0.22 | 0.762 ± 0.033 | 1.02 ± 0.082 | 1.01 ± 0.12 | 0.709 ± 0.27 | 0.562 ± 0.36 | 0.971 ± 0.24 | 0.902 ± 0.075 |
| Cc1cn(C2CC(N=[N+]=[N-])C(CO)O2)c(=O)[nH]c1=O (stereo not drawn) | 0.801 ± 0.34 | 0.472 ± 0.1 | 1.38 ± 0.076 | 1.3 ± 0.36 | 0.692 ± 0.18 | 1.002 ± 0.0012 | 0.865 ± 0.097 | 0.77 ± 0.043 | 0.573 ± 0.35 | 0.97 ± 0.2 | 0.887 ± 0.0091 |
| C[C@H]1[C@H](NC(=O)/C(=N\OC(C)(C)C(=O)O)c2csc(N)n2)C(=O)N1S(=O)(=O)O | 0.898 ± 0.25 | 0.534 ± 0.15 | 0.815 ± 0.086 | 1.23 ± 0.28 | 0.8444 ± 0.0011 | 1.04 ± 0.031 | 1.04 ± 0.021 | 0.47 ± 0.14 | 0.623 ± 0.45 | 1.13 ± 0.55 | 0.869 ± 0.072 |
| CS(=O)(=O)c1ccc(C(O)C(CF)NC(=O)C(Cl)Cl)cc1 (stereo not drawn) | 0.854 ± 0.44 | 0.577 ± 0.2 | 1.21 ± 0.24 | 1.29 ± 0.35 | 0.8787 ± 0.0014 | 0.977 ± 0.042 | 0.976 ± 0.14 | 0.796 ± 0.099 | 0.575 ± 0.38 | 0.945 ± 0.21 | 0.916 ± 0.026 |
| C=CC1=C(C(=O)O)N2C(=O)[C@@H](NC(=O)/C(=N\O)c3csc(N)n3)[C@H]2SC1 | 0.489 ± 0.086 | 0.523 ± 0.095 | 0.92 ± 0.15 | 1.13 ± 0.24 | 0.774 ± 0.038 | 0.988 ± 0.07 | 0.885 ± 0.068 | 0.212 ± 0.095 | 0.619 ± 0.42 | 0.981 ± 0.22 | 0.894 ± 0.077 |
